# Most compounds without a hit are left out; they make up all but 19% or so of the library.
# Cycloheximide cs = counter-screen for Shiga toxin inhibitors: cycloheximide protein synthesis inhibition; AID 2314; hit rate 12% among 300,000; cell reporter, cycloheximide protein synthesis inhibition counterscreen; max response, %; in the data active = max response mostly above about 13%, no sharp cut-off; inactive = mostly below about 14%; also: read at 38.3 µM for the half of the compounds with a filed dose
# Pf growth 48h = P. falciparum growth inhibition at 48 hours (one generation) | hit rate 5.9% among 310,000 | AID 504832 | P. falciparum luciferase growth in erythrocytes, 48 h | Potency, µM (titrated, usually from 28.7 µM), usual class: inhibitors
#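 Erythrocytes infected with P. falciparum carrying an integrated firefly luciferase reporter (2% hematocrit, 0.1% parasitemia final) were exposed to compounds in RPMI 1640 with 0.5% Albumax at 37 C, 5% CO2. Growth inhibition was scored as reduced luminescence.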
# AMA1 RON2 block = disrupts binding of P. falciparum AMA1 to RON2 | hit rate 0.2% among 360,000 | Potency, µM (series often up to 58.2 µM), actives largely listed as inhibitors | AlphaScreen AMA1-biotinylated RON2 peptide binding; also: nearly all actives have a fitted effect of over 45% in size
#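 AMA1 (3D7) with his tag at 25 nM final met compounds first, then biotinylated RON2 peptide at 25 nM; detection used donor plus acceptor beads, 10 µg/mL apiece, read by AlphaScreen after 30 min at room temperature.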
# SARS PLP yeast = SARS-CoV PLP inhibition in yeast | S. cerevisiae expressing SARS-CoV PLpro, growth rescue | Potency, µM (highest dose often 32.9 µM), hits mostly activators | hit rate 0.19% among 330,000 | AID 485353; calls by dose curve; also: nearly all actives have a fitted effect of over 55% in size
# Pf growth 96h = P. falciparum growth inhibition at 96 hours; P. falciparum luciferase reporter growth, 96 h; Potency, µM (top dose mostly 28.7 µM), usual class: inhibitors; hit rate 6.9% among 320,000; AID 504834
#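 Cell-based qHTS: luciferase-tagged P. falciparum in erythrocytes (2% hematocrit, 0.05% parasitemia final) incubated with compounds for 96 hours, 37 C, 5% CO2; luciferase detection reagent then added and luminescence measured.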
# Shiga toxin inh = blocks Shiga toxin action in Vero cells; inhibition, % at 38.7 µM; hit rate 9.2% among 290,000; Vero cells, Shiga toxin protein synthesis inhibition reporter; AID 2315; in the data active = inhibition mostly above about 28%, no sharp cut-off; inactive = mostly below about 43%
# Numbers stand for hits; - = inactive; ? = inconclusive; . = not tested or not shown; [ ] = dose if it differs, or a comment. Unless noted, calls follow the shape of the dose curve; as a rule, active = well fitted curve in the direction sought with a large enough effect; inconclusive = small, poorly fitted or top-dose-only effect, or another doubt; inactive = no such curve, though single readings can be large; an effect the other way counts as inactive or inconclusive.
SMILES,Cycloheximide cs,Pf growth 48h,AMA1 RON2 block,SARS PLP yeast,Pf growth 96h,Shiga toxin inh
O=C(c1ccco1)N1CCN(c2nc3ccccc3n3nnnc23)CC1,24,-,-,-,?,36
O=C(COc1coc(CN2CCCc3ccccc32)cc1=O)Nc1cccc([N+](=O)[O-])c1,.,?,-,-,6.6µM,.
Cc1cc(/C=N/NC(=O)C(O)(c2ccccc2)c2ccccc2)c(C)n1-c1ccccc1,-,-,-,-,?,-
CNc1ccc(Br)cc(C(=O)/C=C/c2cccc(OC)c2OC)c1=O,-,?,-,-,?,-
O=C(COc1ccccc1Br)NCc1ccco1,19,-,-,-,-,-
CC1CCCN(c2ccc(C(=O)NCc3ccccc3)cn2)C1 (stereo not drawn),31.0,-,-,-,?,104.2
O=C(OCc1nc2ccccc2s1)c1cc2ccccc2oc1=O,34.0,-,.,-,-,39.5
CCCCc1nnc(NC(=O)CSCc2cc(=O)n3cc(C)sc3n2)s1,-,-,-,-,?,-
Cc1ccc(NC(=S)N=Nc2c(O)n(C)c3ccc(S(=O)(=O)N4CCOCC4)cc23)cc1C,-,3.3µM,-[11.6 µM],-,-,-
O=C(CN1CCN(S(=O)(=O)c2ccc(Br)cc2)CC1)N/N=C/c1cccnc1,-,-,-,-,?,-
O=C(/C=C/c1ccccc1)NCc1cccnc1,-,-,-,-,-,-
CSc1nc2ccccc2n1CC(=O)Nc1c(C)cccc1C,-,-,-,-,7.4µM,-
O=C(NCC(=O)N(Cc1cccs1)C(C(=O)NC1CCCCC1)c1ccncc1)c1ccco1 (stereo not drawn),-,?,-,-,5.9µM,-
CCCCNC(=O)c1cc2cc(CC)ccc2[nH]1,14.4,?,-,-,?,-
O=C(COc1cc(F)ccc1[N+](=O)[O-])NCCCc1ccccc1,-,-,-,-,-,-
CCn1cc(/C=N/N=C2\CCC3C4CCc5cc(O)ccc5C4CC[C@]23C)c(C)n1 (stereo partly drawn),-,.,-,-,1.7µM,-
COc1cccc(C(=O)NN2C(=S)N(c3ccccc3)C(=O)C2CC(N)=O)c1 (stereo not drawn),42.6,-,-,-,-,50.5
COc1cccc(CNc2nc3nc(C)c(Cl)c(C)n3n2)c1,35,-,-,-,-,48
O=C(CSc1ncc(-c2ccc(F)cc2)[nH]1)N1CCCCC1,26,-,-,-,-,44
N#Cc1c(NC(=S)NC(=O)c2ccccc2)sc2c1CCN(CCc1ccccc1)C2,-,4.1µM,.,-,2.6µM,-
Nc1c(C(=O)c2ccccc2)sc2nsc(SCCN3CCCC3)c12,40,?,-,-,?,104
CCCN(C(=O)CSCc1ccc(C)cc1)c1c(N)n(Cc2ccccc2)c(=O)[nH]c1=O,.,.,-,.,.,.
CCOc1ccccc1C(=O)NC(C(=O)Nc1cccnc1)C(C)C (stereo not drawn),-,-,-,-,?,-
CCN1CCN(c2ccc(NC(=O)CC3OC(=O)c4ccccc43)cc2C)CC1 (stereo not drawn),.,.,-,.,.,.
O=C(CSc1ccccn1)N1CCN(c2ccccc2)CC1,34.8,-,-,-,.,35.1
SMILES,Cycloheximide cs,Pf growth 48h,AMA1 RON2 block,SARS PLP yeast,Pf growth 96h,Shiga toxin inh
CN1c2ccccc2C(=O)C(=C2SCCCS2)S1(=O)=O,24.9,-,-,-,-,-
COc1ccccc1N1CCN(Cc2cc(C)c(C)cc2O)CC1,-,.,-,-,0.329µM,-
CCN(CC)c1ccc(NC(=O)OC)cc1,-,-,-,-,.,-
Cc1cc(C)cc(NC(=O)Cc2ccc(S(=O)(=O)N3CCCC3)s2)c1,.,?,-,-,?,.
C/C(=N\NC(=O)c1cc(O)ccc1O)c1cccc(NC(=O)c2cccc(Cl)c2)c1,41,-,-,-,?,71
CN1CC(=O)NC1=NC(=O)c1ccc(Cl)c(S(=O)(=O)N2CCCCCC2)c1,-,?,-,-,8.3µM,-
COC(=O)c1cc(Br)ccc1NC(=O)Nc1ccccc1,-,-,-,-,-,-
COc1ccc(CNC(=O)c2ccc(SC)cc2OC)cc1,-,?,-,-,?,-
CC1(C)CC(=O)C2=C(C1)Nc1ccccc1NC2c1ccc(F)cc1 (stereo not drawn),-,-,-,-,-,-
Cc1cc2nc(-c3cccc(Cl)c3)c(Cc3ccsc3)n2c(C)c1Br,.,.,-,.,.,.
COC(C[C@@H]1O[C@H]1[C@@H](O)COCc1ccccc1)OC,-,-,-,-,-,-
Cc1ccc(C)c(NC(=O)CSc2nnc(C3CCCCC3)o2)c1,-,-,-,-,-,-
CN(C)CCCN(C(=O)c1ccc(S(=O)(=O)N(C)C)cc1)c1nc2ccc(F)cc2s1,-,-,-,-,-,-
Cc1cc(C(=O)OCC(N)=O)c(C)n1-c1ccccc1,33,?,-,-,2.1µM,41
CCOc1cc(/C=N/NC(=O)C(=O)NCCCOC(C)C)cc(Br)c1O,-,-,-,-,-,-
COc1ccc(C2CC(=O)Oc3cc(C)c(Cl)c(C)c32)cc1 (stereo not drawn),-,.,-,-,.,-
C[C@@H]1CNC(=O)c2c(C(=O)NC3CCN(C(=O)OC(C)(C)C)CC3)ncn21,.,.,-,.,.,.
O=[N+]([O-])c1ccccc1/C=N/Nc1nccnc1Cl,50,-,-,-,-,124
CC(NC(=O)COC(=O)c1ccco1)c1ccccc1 (stereo not drawn),-,.,-,-,-,-
Nc1ccc2nc(-c3cccc(-c4nc5ccc(N)cc5[nH]4)c3)[nH]c2c1,-,1.9µM,?,-,-,-
CCCOc1ccc(N2C(=O)CC(SCCc3nc4ccccc4[nH]3)C2=O)cc1 (stereo not drawn),-,-,-,-,-,-
CCCCn1c(N)c(N(CC)C(=O)c2c(C)noc2C)c(=O)[nH]c1=O,.,.,-,-,.,.
Clc1cccc(-c2nc3c4ccccc4ccn3c2CC2CCCCC2)c1,.,.,-,.,.,.
Cc1ccc(N(CCC#N)C(=O)COC(=O)c2ccccc2SCC(=O)N2CCCC2)cc1,.,?,-,.,?,.
Cc1ccc(C(=O)NC(=C(Cl)Cl)S(=O)(=O)c2ccc(C)cc2)cc1,-,-,-,-,-,-
SMILES,Cycloheximide cs,Pf growth 48h,AMA1 RON2 block,SARS PLP yeast,Pf growth 96h,Shiga toxin inh
Cc1cc(OC(F)F)ccc1NC(=S)NC1CCCC1,-,?,-,-,13µM,-
COc1cccc(-c2sc3ccc(OC)cc3c2-c2cc(F)cc(OC)c2)c1,.,?,-,-,2.94µM,.
O=C(c1cc2c(ccc3ccccc32)oc1=O)N1CCCC1,-,-,-,-,-,-
CC(=O)c1cc2c(cc1NS(=O)(=O)c1ccccc1)OCO2,-,.,-,-,-,-
O=C(/C=C/c1ccc(Cl)cc1Cl)N1CCc2ccccc21,31.7,-,-,-,-,61.2
COC(=O)c1sc(N2C(=O)C(O)=C(C(=O)c3ccc(C)o3)C2c2ccc([N+](=O)[O-])cc2)nc1C (stereo not drawn),39.0,-,-,-,-,69.4
CN(C)S(=O)(=O)c1ccc(C(=O)NCCS(=O)(=O)N2CCN(c3ccc(F)cc3)CC2)cc1,-,-,-,-,-,-
NC(=O)c1ccc(C(F)(F)F)n(Cc2ccc(Cl)cc2)c1=O,25,-,-,-,?,-
COc1ccccc1NC(=O)C(C)n1cnc2c(oc3nc4c(cc32)CCCC4)c1=O (stereo not drawn),-,?,-,-,?,-

# High-throughput results: PubChem, National Center for Advancing Translational Sciences (NCATS)
